Measurements published in PubChem BioAssay.
“And” between values parts separate entries of the source, which are not always exact repeats. Equal values may be shown once.

Assays:
[1] = test system: Human papillomavirus type 1a protein E7 (residues 44-93); assay: small molecules binding HPV E7 44-93 – biochemical, small-molecule microarray, residues 44-93, 635 nm fluorescence, primary screen (AID 1108); conditions: fluorescence 635 nm, higher = more signal;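 further: E7 fragment applied at 1 µg/mL in TBST for 1 h at 4 C; score combines spot fluorescence with its signal to noise ratio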
[2] = hepatitis C replication reporter changes, two-sided – Huh7 cells, luciferase reporter, HCV replication inhibitor project, primary screen (AID 1109); conditions: Huh7 HCV replicon luciferase reporter, 48 h; higher = more signal;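 further: huh7 hepatoma cells harbouring a luciferase neomycin HCV replicon reporter; luciferase luminescence as measure of HCV replicon replication; test concentration not given here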
[3] = target: Left-right determination factor 2 (Homo sapiens) (UniProt O00292); assay: small molecules binding LEFTY2 protein – biochemical, small-molecule microarray, 635 nm fluorescence scan, primary screen (AID 1110); conditions: higher = more signal
[4] = target: Calmodulin-1 (Homo sapiens) (UniProt P0DP23); assay: small molecules binding calmodulin-1 with EGTA – biochemical, small-molecule microarray, Cy5-labelled CALM1, profiling panel (AID 1111); conditions: Cy5-CALM1 binding fluorescence, higher = more signal;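 further: labelled calmodulin applied in Tris saline Tween buffer holding calcium plus EGTA and DTT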
[5] = target: Calmodulin-1 (Homo sapiens) (UniProt P0DP23); assay: small molecules binding Ca-loaded calmodulin-1 – biochemical, small-molecule microarray, Cy5-labelled CALM1, plus calcium, artefact control for SMM control-protein annotation, profiling panel (AID 1112); conditions: Cy5-CALM1 binding fluorescence, higher = more signal;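 further: score merges spot fluorescence with signal to noise from triplicate slides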
[6] = probe aWnt5a binding to arrayed compounds – biochemical, biotinylated probe, 635/667 nm fluorescence, primary screen (AID 1113); conditions: small-molecule microarray, higher = more signal;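 further: score merges 667 nm fluorescence intensity with signal-to-noise per printed feature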
[7] = probe aShh binding to arrayed compounds – biochemical, biotinylated probe, 635/667 nm fluorescence, primary screen (AID 1114); conditions: small-molecule microarray, higher = more signal;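 further: probe is biotin-labelled aShh protein from a stem cell growth factor screen; measures binding of labelled protein to compounds printed on the slide; score merges feature fluorescence at 667 nm with signal-to-noise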
[8] = probe aNog binding to arrayed compounds – biochemical, biotinylated probe, 635/667 nm fluorescence, primary screen (AID 1115); conditions: small-molecule microarray, higher = more signal;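 further: probe is biotinylated aNog protein used at 0.15 µg/mL for 1 h at 4 C; z-score combines 667 nm fluorescence of each spot with its signal to noise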
[9] = target: Torsin-1A-interacting protein 1 (Homo sapiens) (UniProt Q5JTV8); assay: compound microarray binding of lysate hLAP1 – cell lysate, small-molecule microarray, COS7 lysate, 635/667 nm fluorescence, primary screen (AID 1116); conditions: 635 nm fluorescence, higher = more signal
[10] = target: Alpha-bungarotoxin (Bungarus multicinctus) (UniProt P60615); assay: compounds binding labelled alpha-BTX control protein – biochemical, small-molecule microarray, Alexa647 label, 635/667 nm fluorescence, artefact control for SMM control protein annotation, profiling panel (AID 1117); conditions: alpha-BTX-A647 binding fluorescence, higher = more signal
Sequence of Alpha-bungarotoxin (Bungarus multicinctus) (P60615 whole entry, looked up): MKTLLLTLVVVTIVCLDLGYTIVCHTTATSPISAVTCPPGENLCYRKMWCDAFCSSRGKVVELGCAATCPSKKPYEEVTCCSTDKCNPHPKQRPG

Sequence of Torsin-1A-interacting protein 1 (Homo sapiens) (Q5JTV8 whole entry, looked up): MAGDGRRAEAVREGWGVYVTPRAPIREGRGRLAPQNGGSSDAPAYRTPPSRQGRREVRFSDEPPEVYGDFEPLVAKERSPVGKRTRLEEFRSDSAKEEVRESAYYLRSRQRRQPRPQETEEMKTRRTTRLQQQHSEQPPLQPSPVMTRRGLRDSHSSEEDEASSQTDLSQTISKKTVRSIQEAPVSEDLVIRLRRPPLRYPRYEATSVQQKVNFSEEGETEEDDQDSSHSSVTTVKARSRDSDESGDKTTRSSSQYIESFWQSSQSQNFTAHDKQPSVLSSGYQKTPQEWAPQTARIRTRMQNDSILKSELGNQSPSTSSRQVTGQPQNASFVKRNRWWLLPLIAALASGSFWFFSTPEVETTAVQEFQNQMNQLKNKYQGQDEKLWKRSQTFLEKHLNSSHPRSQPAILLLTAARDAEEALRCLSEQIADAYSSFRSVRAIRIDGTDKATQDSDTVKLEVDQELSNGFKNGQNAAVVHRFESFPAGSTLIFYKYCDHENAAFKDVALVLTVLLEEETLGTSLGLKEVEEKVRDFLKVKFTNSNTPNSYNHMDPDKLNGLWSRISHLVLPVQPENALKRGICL
Sequence of Left-right determination factor 2 (Homo sapiens) (O00292 whole entry, looked up): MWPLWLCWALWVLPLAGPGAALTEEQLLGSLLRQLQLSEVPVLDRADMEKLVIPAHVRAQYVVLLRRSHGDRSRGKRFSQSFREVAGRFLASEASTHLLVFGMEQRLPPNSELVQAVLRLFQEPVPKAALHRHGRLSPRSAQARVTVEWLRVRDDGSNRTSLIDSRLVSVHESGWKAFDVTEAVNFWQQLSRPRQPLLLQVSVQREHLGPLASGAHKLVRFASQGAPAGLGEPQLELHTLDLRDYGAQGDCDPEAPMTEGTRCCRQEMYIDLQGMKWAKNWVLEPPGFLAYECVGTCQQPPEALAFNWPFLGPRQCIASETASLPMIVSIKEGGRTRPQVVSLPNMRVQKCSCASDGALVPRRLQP

| SMILES | composite z-score [1] | z-score [2] | composite z-score [3] | composite z-score [4] | composite z-score [5] | composite z-score [6] | composite z-score [7] | composite z-score [8] | composite z-score [9] | composite z-score [10] |
| --- | --- | --- | --- | --- | --- | --- | --- | --- | --- | --- |
| COc1ccc(O[C@H]2C=C[C@@H](c3ccccc3)O[C@@H]2COC(=O)CCC(C)=NO[C@H](C)c2cn([C@H](CO)Cc3ccccc3)nn2)cc1 | -0.0009 and -0.0146 | -1.99 and -2.59 | 0.195 and 0.439 | -0.223 and -0.233 | -0.232 and -0.239 | -0.132 and 0.205 | -0.0553 and -0.129 | -0.0827 and 0.96 | 0.14 and 0.392 | 0.211 and 0.231 |
| C[N+](C)(C)CCCCCCNC(=O)[C@@H]1C[C@@H]2C(=O)N[C@@H](CCCC[N+](C)(C)C)C(=O)N2[C@@H]1c1ccc(O)cc1 | -0.259 and 0.575 | -0.0888 and 0.51 | 0.515 and 0.0005 | -0.529 and -0.759 | 0.458 and -0.85 | -0.144 and -0.13 | -0.304 and -0.221 | -0.0281 and -0.295 | 2.61 and 0.23 | -0.137 and 0.0818 |
| COC(=O)C1=C(C)N(Cc2ccccc2)C2=C(C(=O)c3ccccc3)[C@H](c3ccccc3)[C@@](O)(C(=O)OC)C(=O)N2[C@@H]1c1ccccc1 | 1.15 and 0.774 | -2.05 and 0.964 | 0.32 and 0.577 | 0.046 and -0.136 | -0.373 and -0.51 | -0.176 and -0.1 | -0.137 and -0.0626 | -0.31 and 0.0197 | 0.202 and 0.17 | -0.115 and -0.0752 |
| C=CC[C@@H](O)c1ccc(O)c(F)c1 | -0.612 and -0.685 | -0.947 and 0.848 | -2.46 and -1.47 | -0.75 and -1.41 | 0.0576 and -0.0804 | -0.0399 and -0.278 | -0.332 and -0.124 | -0.116 and -0.62 | -0.635 and -0.47 | -1.9 and -2.33 |
| C[N+](C)(C)CCCCNC(=O)[C@@H]1C[C@@H]2C(=O)N[C@@H](CCCC[N+](C)(C)C)C(=O)N2[C@@H]1c1cccc(OCCO)c1 | 0.845 and 0.331 | -0.552 and -0.848 | 1.59 and 1.49 | -1.47 and -1.67 | -2.01 and -0.543 | -0.0758 and 0.048 | 0.23 and -0.0232 | -0.12 and 0.0139 | 2.23 and 1.62 | -0.257 and 1.62 |
| CCOC(=O)C[C@H]1[C@H](OC(=O)c2ccccc2-c2ccccc2)[C@@H](NC(=O)Cc2ccc(OC)cc2)c2cc(OCCCO)ccc2N1C(=O)Cc1ccc(OC)cc1 | 0.361 and -0.687 | -0.912 and -0.962 | 0.422 and -0.519 | 1.11 and -0.163 | 0.971 and -0.309 | -0.0346 and -0.0107 | 0.412 and -0.0977 | 0.811 and 0.467 | 0.477 and 0.415 | 0.873 and 0.224 |
| O=C1[C@H]2[C@H]3[C@H](O)[C@H](O)CC(=NOCc4ccccc4)[C@H]3CC[C@H]2C(=O)N1Cc1ccccc1 | -0.424 | -0.44 | 0.552 | -0.0595 | -0.477 | -0.222 | -0.0772 | -0.182 | 0.197 | -0.0806 |
| CCOC(=O)[C@@H]1CC=C2CC1C(=O)N1CCC[C@@H]1[C@H]2O[Si](C)(C)C(C)(C)C (stereo not given in full) | -1.02 and -0.733 | -0.558 and -1.14 | -0.355 and 0.279 | -1.9 and -1.57 | -0.312 and -1.91 | -0.0512 and -0.252 | 0.0611 and -0.2 | -0.0863 and -0.48 | -0.496 and -1.03 | -0.922 and -1.49 |
| C=C[C@@H](C)[C@@H](O)c1ccc(O)c2ccccc12 | -0.719 and -0.288 | -1.55 and -2.15 | -1.21 and -0.861 | -0.878 and -0.992 | -0.36 and -0.903 | -0.146 and -0.236 | 0.23 and -0.214 | -0.337 and -0.411 | -0.802 and 0.0066 | -1.29 and 1.65 |
